# Measurements: PubChem BioAssay
# Results filed as inconclusive are left out. Calls of active or inactive are those of the source. Unless noted, no cut-off is given here; in the data, nearly all actives have AC50 up to about 37 µM.
# Legend:
# [1] = growth inhibition of DIPG glioma cells, dose response, cell-based, SU-DIPG-XVII, MIPE5.0, CellTiter-Glo, qHTS (AID 1347060; cut-off not given, nearly all actives have AC50 up to about 26 µM); details: SU-DIPG-XVII viability, CellTiter-Glo ATP luminescence
# [2] = growth inhibition of DIPG glioma cells, dose response, cell-based, SU-DIPG-XIII, MIPE4.0, CellTiter-Glo, qHTS (AID 1347061); details: SU-DIPG-XIII viability, CellTiter-Glo ATP luminescence;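 note: cells exposed to compound for 48 hours before readout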
# [3] = growth inhibition of DIPG glioma cells, dose response, cell-based, SU-DIPG-XIII, MIPE5.0, CellTiter-Glo, qHTS (AID 1347064; cut-off not given, nearly all actives have AC50 up to about 23 µM;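 for AC50: cells exposed to compound for 48 hours before the viability read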); details: SU-DIPG-XIII viability, CellTiter-Glo ATP luminescence
# [4] = biological target: NAD(+) hydrolase SARM1 (Homo sapiens) (UniProt Q6SZW1); assay: SARM1 TIR NADase inhibitors, cell lysate, NAD-Glo luminescence (AID 1508614;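 active = compound whose remaining NAD level is above about 45 nM, limit read from the data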;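 note: higher remaining NAD means stronger inhibition of SARM1 NADase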); details: SAM-TIR HEK293T lysate NADase, at 1 µM, stronger effect = higher value
# [5] = circadian clock period modulators, cell-based, LOPAC library, luminescence reporter (AID 2774; call rule not given here;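 note: values are relative to mean of DMSO wells on each plate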); details: circadian reporter cells, at 7 µM, actives lie on both sides
# [6] = system: Hepatitis C virus NS3 helicase; assay: HCV NS3 helicase inhibitors, primary screen, biochemical, fluorescence polarization, LOPAC1280 library (AID 687035; in the data active = inhibition above about 37%); details: Purified HCV NS3 helicase, Cy5-dT15 ssDNA binding fluorescence polarization; stronger effect = higher value; concentration not given here
# [7] = Cy5 fluorescence quenching or enhancement artefacts, artefact control for HCV NS3 helicase inhibitor project, biochemical, LOPAC1280 (AID 687037; call rule not given here); details: Cy5-DNA-NS3h complex fluorescence interference counterscreen
# [8] = LFS_MB_P medulloblastoma growth inhibition, cell-based, chromothripsis tumors, cisplatin or BGB combos (AID 1671449; in the data active = inhibition above about 80%;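 note: cells exposed for 96 hours; 0% = vehicle DMSO and 100% = killing by high DMSO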); details: LFS_MB_P medulloblastoma cells
# [9] = HDN33 neuroblastoma growth inhibition, cell-based, chromothripsis tumors, cisplatin or BGB combos (AID 1671450; in the data active = inhibition above about 80%;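 note: cells exposed to compound for four days; 0% = vehicle DMSO and 100% = cell killing by high DMSO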); details: HDN33 neuroblastoma cells, stronger effect = higher value
# [10] = ICB984 medulloblastoma cell growth inhibition, synergistic combos for chromothripsis tumors, cisplatin or BGB combos (AID 1671451; call rule not given here;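 note: cells exposed for 96 hours before readout; 0% = vehicle DMSO and 100% = killing by high DMSO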); details: ICB984 medulloblastoma cells, drug combinations, stronger effect = higher value
# [11] = LFS_MB_1R medulloblastoma cell growth inhibition, synergistic combos for chromothripsis tumors, cisplatin or BGB combos (AID 1671452; in the data active = inhibition above about 80%;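 note: cells exposed for 96 hours before readout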); details: LFS_MB_1R medulloblastoma cells, stronger effect = higher value
# [12] = HTB85 osteosarcoma cell growth inhibition, synergistic combos for chromothripsis tumors, BGB or cisplatin IC20 combos (AID 1671453; in the data active = inhibition above about 80%;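 note: cells exposed for 96 hours before readout; 0% = vehicle DMSO and 100% = high DMSO killing control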); details: HTB85 osteosarcoma cells, drug combinations, stronger effect = higher value
# [13] = CRL2098 osteosarcoma cell growth inhibition, synergistic combos for chromothripsis tumors, BGB or cisplatin IC20 combos (AID 1671454; in the data active = inhibition above about 80%;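 note: cells exposed for 96 h before readout; 0% = vehicle DMSO and 100% = killing by high DMSO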); details: CRL2098 osteosarcoma cells, drug combinations, stronger effect = higher value
# [14] = HD-MB03 medulloblastoma cell growth inhibition, synergistic combos for chromothripsis tumors, BGB or cisplatin IC20 combos (AID 1671455; in the data active = inhibition above about 83%;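 note: 0% = vehicle DMSO and 100% = high DMSO as cytotoxic control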); details: HD-MB03 medulloblastoma cells, stronger effect = higher value
# [15] = UWB1.289 ovarian carcinoma cell growth inhibition, synergistic combos for chromothripsis tumors, BGB or cisplatin combos (AID 1671456; in the data active = inhibition above about 80%;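 note: cells exposed to compound for four days; 0% = vehicle DMSO and 100% = killing by high DMSO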); details: UWB1.289 ovarian carcinoma cells, stronger effect = higher value
# [16] = MDA-MB-436 breast carcinoma cell growth inhibition, synergistic combos for chromothripsis tumors, BGB or cisplatin combos (AID 1671458; call rule not given here;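 note: cells exposed for 96 hours; 0% = vehicle DMSO and 100% = killing by high DMSO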); details: MDA-MB-436 breast carcinoma growth inhibition, drug combinations, stronger effect = higher value
# [17] = growth inhibition of BT084 medulloblastoma cells, cell-based, ICGC_MB145, cisplatin and BGB IC40 combos (AID 1671461; in the data active = inhibition above about 80%;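 note: cells exposed to drugs for 96 hours; 0% = vehicle DMSO and 100% = high DMSO full killing control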); details: drug combinations, stronger effect = higher value
# [18] = growth inhibition of RCMB18 medulloblastoma cells, cell-based, cisplatin and BGB IC40 combos (AID 1671462; in the data active = inhibition above about 80%;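 note: cells exposed to compound for four days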); details: stronger effect = higher value
# [19] = growth inhibition of CRL1545 osteosarcoma cells, cell-based, cisplatin and BGB IC20 combos (AID 1671464; in the data active = inhibition above about 80%;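 note: cells exposed to compound for 96 hours before readout; 0% = vehicle DMSO and 100% = high DMSO killing control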); details: stronger effect = higher value
# [20] = modifiers of HSF1 nuclear foci, imaging, Selleck Cancer Library (AID 1347162; in the data active = plate-normalised HSF1 focus index below about 0.46); details: human cells, at 10 µM; SSMD: measured here: HSF1 foci SSMD mean; cell count: measured here: cell number; plate-normalised HSF1 focus index: stronger effect = lower value
# [21] = measured here: combination with BGB IC40, at 0.05 µM
# [22] = measured here: with BGB IC20 combination, at 0.5 µM
# [23] = measured here: with cisplatin IC20 combination, at 0.5 µM
# [24] = measured here: combination with cisplatin, at 0.5 µM
# Chain of NAD(+) hydrolase SARM1 (Homo sapiens) (Q6SZW1 whole entry, looked up): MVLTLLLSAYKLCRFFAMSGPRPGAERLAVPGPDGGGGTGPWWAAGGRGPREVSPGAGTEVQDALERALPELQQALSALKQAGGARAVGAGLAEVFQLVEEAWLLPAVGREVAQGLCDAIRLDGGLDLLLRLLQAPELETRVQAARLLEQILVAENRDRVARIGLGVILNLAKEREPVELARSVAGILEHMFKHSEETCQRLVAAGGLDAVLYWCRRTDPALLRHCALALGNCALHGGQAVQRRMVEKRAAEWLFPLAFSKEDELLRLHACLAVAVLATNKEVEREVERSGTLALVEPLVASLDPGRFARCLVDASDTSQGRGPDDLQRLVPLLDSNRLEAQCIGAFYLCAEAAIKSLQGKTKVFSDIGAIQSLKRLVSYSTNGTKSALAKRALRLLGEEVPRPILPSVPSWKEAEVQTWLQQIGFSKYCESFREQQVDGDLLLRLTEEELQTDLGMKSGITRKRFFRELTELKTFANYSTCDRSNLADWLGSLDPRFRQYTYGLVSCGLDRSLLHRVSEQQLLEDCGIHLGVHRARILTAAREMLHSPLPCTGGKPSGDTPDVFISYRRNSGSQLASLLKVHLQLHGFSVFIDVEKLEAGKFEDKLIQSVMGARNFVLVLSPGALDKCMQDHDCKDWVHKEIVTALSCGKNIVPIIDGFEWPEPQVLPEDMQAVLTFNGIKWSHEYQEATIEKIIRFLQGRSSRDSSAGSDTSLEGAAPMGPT
smiles,measurement,setting,value
Cc1nnc(C(=O)NC(C)(C)c2nc(C(=O)NCc3ccc(F)cc3)c(O)c(=O)n2C)o1,outcome,[1],inactive
same,outcome,[2],inactive
CC(C)(C)C(=O)OCOP(=O)(COCCn1cnc2c(N)ncnc21)OCOC(=O)C(C)(C)C,AC50,[2],20.9 µM (active)
same,AC50,[3],18.6 µM (active)
COc1nc(N)nc2c1ncn2[C@@H]1O[C@H](CO)[C@@H](O)[C@@H]1O,outcome,[2],inactive
same,remaining NAD,[4],10 nM (inactive)
O=C(O)c1cccc(-c2noc(-c3ccccc3F)n2)c1,outcome,[2],inactive
COC(=O)N[C@H](C(=O)N[C@@H](Cc1ccccc1)[C@@H](O)CN(Cc1ccc(-c2ccccn2)cc1)NC(=O)[C@@H](NC(=O)OC)C(C)(C)C)C(C)(C)C,outcome,[2],inactive
Cc1c(C)c2c(c(C)c1O)CCC(C)(COc1ccc(CC3SC(=O)NC3=O)cc1)O2 (centres undefined),outcome,[3],inactive
Cc1ccc(-c2ncc(Cl)cc2-c2ccc(S(C)(=O)=O)cc2)cn1,outcome,[3],inactive
O=C(O)c1nc(=O)[nH]c(=O)[nH]1,outcome,[3],inactive
NC(=O)Cc1cccc(C(=O)c2ccccc2)c1N,outcome,[2],inactive
CN(c1nccc(=O)[nH]1)C1CCN(c2nc3ccccc3n2Cc2ccc(F)cc2)CC1,outcome,[2],inactive
CCOC(=O)Nc1ccc(NCc2ccc(F)cc2)nc1N,period change,[5],-0.33 h (inactive)
same,inhibition,[6],-3% (inactive)
same,fluorescence ratio (interference),[7],1 (inactive)
same,outcome,[3],inactive
same,inhibition,"[8]; at 0.5 µM, stronger effect = higher value",-13% (inactive)
same,inhibition,"[8]; measured here: combination with BGB IC20, at 0.005 µM",-4.33%
same,inhibition,"[8]; measured here: combination with BGB IC40, at 0.005 µM",50.9%
same,inhibition,[8]; [21],-18.8%
same,inhibition,"[8]; measured here: combination with cisplatin, at 0.5 µM, stronger effect = higher value",4.96%
same,inhibition,"[8]; measured here: combination with cisplatin, at 5 µM, stronger effect = higher value",-32.9%
same,inhibition,"[9]; BGB combo, at 5 µM",-49%
same,inhibition,[9]; at 0.5 µM,0.72% (inactive)
same,inhibition,"[9]; cisplatin combo, at 5 µM",-18.8%
same,inhibition,[9]; [22],-18.2%
same,inhibition,[9]; [23],17%
same,inhibition,"[9]; single agent, at 5 µM",-28.3%
same,inhibition,"[10]; BGB IC20 combo, at 0.005 µM",-2.86%
same,inhibition,"[10]; BGB IC40 combo, at 0.005 µM",-6.26%
same,inhibition,"[10]; BGB IC40 combo, at 0.05 µM",-38.3%
same,inhibition,[10]; at 0.5 µM,-14.8% (inactive)
same,inhibition,"[10]; cisplatin combo, at 0.05 µM",-45.5%
same,inhibition,"[10]; cisplatin combo, at 0.5 µM",-9.07%
same,inhibition,"[10]; cisplatin combo, at 5 µM",-15.3%
same,inhibition,"[10]; measured here: 5 uM single agent, at 5 µM",-2.67%
same,inhibition,[11]; at 0.5 µM,-9.81% (inactive)
same,inhibition,[11]; [21],-17%
same,inhibition,[11]; [24],-23.8%
same,inhibition,"[11]; measured here: combination with cisplatin, at 5 µM",-29.7%
same,inhibition,[12]; at 0.5 µM,21.2% (inactive)
same,inhibition,"[12]; measured here: with BGB IC20, at 0.5 µM",57.6%
same,inhibition,"[12]; measured here: with BGB IC20, at 5 µM",10.9%
same,inhibition,"[12]; measured here: with cisplatin IC20, at 0.5 µM",-16.9%
same,inhibition,"[12]; measured here: with cisplatin IC20, at 5 µM",0.401%
same,inhibition,"[12]; single agent, at 5 µM",1.76%
same,inhibition,[13]; at 0.5 µM,-23.9% (inactive)
same,inhibition,"[13]; measured here: combination with BGB at IC20, at 0.5 µM",-12.9%
same,inhibition,"[13]; measured here: combination with cisplatin at IC20, at 0.5 µM",-33.8%
same,inhibition,[14]; at 0.5 µM,-9% (inactive)
same,inhibition,"[14]; measured here: combo with BGB at IC20, at 0.5 µM",-9.72%
same,inhibition,"[14]; measured here: combo with cisplatin at IC20, at 0.5 µM",-9.37%
same,inhibition,[15]; at 0.5 µM,4.04% (inactive)
same,inhibition,"[15]; measured here: inhibition with BGB combination, at 0.05 µM",-16.5%
same,inhibition,"[15]; measured here: inhibition with cisplatin combination, at 0.05 µM",-2.73%
same,inhibition,[16]; at 0.5 µM,-12.4% (inactive)
same,inhibition,"[16]; measured here: BGB combination, at 0.5 µM",-4.35%
same,inhibition,"[16]; measured here: BGB combination, at 5 µM",-17.6%
same,inhibition,"[16]; measured here: cisplatin combination, at 0.5 µM",-28%
same,inhibition,"[16]; measured here: cisplatin combination, at 5 µM",-26.4%
same,inhibition,[17]; at 0.5 µM,3.08% (inactive)
same,inhibition,"[17]; cisplatin combination, at 0.5 µM",2.67%
same,inhibition,"[17]; cisplatin combination, at 5 µM",-33.2%
same,inhibition,"[17]; measured here: BGB IC40 combination 0.05 uM, at 0.05 µM",71.5%
same,inhibition,"[17]; single agent, at 5 µM",2.9%
same,inhibition,[18]; at 0.5 µM,-10.8% (inactive)
same,inhibition,"[18]; cisplatin combo, at 5 µM",-27%
same,inhibition,"[18]; measured here: BGB IC40 combination, at 0.05 µM",4.05%
same,inhibition,[18]; [24],-15.1%
same,inhibition,"[18]; single agent, at 5 µM",-7.25%
same,inhibition,[19]; at 0.5 µM,5.77% (inactive)
same,inhibition,[19]; [22],-17.8%
same,inhibition,[19]; [23],16.2%
same,inhibition,"[19]; single agent, at 0.05 µM",-4.81%
same,inhibition,"[19]; single agent, at 5 µM",-34.9%
CCC(C)(C)c1ccc(CC(C)CN2C[C@@H](C)O[C@@H](C)C2)cc1 (some centres undefined),remaining NAD,[4],10 nM (inactive)
COc1cc(Nc2c(C#N)cnc3cc(OCCCN4CCN(C)CC4)c(OC)cc23)c(Cl)cc1Cl,SSMD,[20],-18.3
same,cell count,[20],5030
same,plate-normalised HSF1 focus index,[20],0.345 (active)
CC(=O)O[C@@]12CO[C@@H]1C[C@H](O)[C@@]1(C)C(=O)[C@H](O)C3=C(C)[C@@H](OC(=O)[C@H](O)[C@@H](NC(=O)OC(C)(C)C)c4ccccc4)C[C@@](O)([C@@H](OC(=O)c4ccccc4)[C@H]21)C3(C)C,outcome,[3],inactive
same,remaining NAD,[4],10 nM (inactive)
CCCCCCCCOc1ccccc1C(=O)Nc1ccc(C(=O)OCC[N+](C)(CC)CC)cc1,outcome,[2],inactive
C#Cc1cccc(Nc2ncnc3cc(OCCOC)c(OCCOC)cc23)c1,SSMD,[20],2.72
same,cell count,[20],6730
same,plate-normalised HSF1 focus index,[20],1.14 (inactive)
Clc1cccc(C(c2ccc3nc[nH]c3c2)n2ccnc2)c1 (centres undefined),outcome,[3],inactive
COc1cc(NCc2ccc3nc(N)nc(N)c3c2C)cc(OC)c1OC,AC50,[3],7.42 µM (active)
CN1C[C@H]2c3ccccc3Oc3ccc(Cl)cc3[C@@H]2C1,outcome,[2],inactive
O=C(O)c1c(Cl)c(Cl)c(Cl)c(Cl)c1-c1c2cc(I)c(=O)c(I)c-2oc2c(I)c(O)c(I)cc12,AC50,[2],16.6 µM (active)
same,AC50,[3],6.61 µM (active)
CC1=C(C)C(=O)C(CCCCC#CCCCC#CCO)=C(C)C1=O,period change,[5],-0.105 h (inactive)
same,inhibition,[6],-2% (inactive)
same,fluorescence ratio (interference),[7],1 (inactive)
